Assay results taken from PubChem BioAssay (NCATS).
Where “and” joins values, the source holds several entries; their conditions need not be identical. Identical values can stand only once. Records with an inconclusive call do not appear. Calls of active or inactive are those of the source. Unless noted, calls come from the whole dose curve; as a rule, active = well fitted curve in the direction sought with a large enough effect; inconclusive = small, poorly fitted or top-dose-only effect, or another doubt; inactive = no such curve, though single readings can be large; an effect the other way counts as inactive or inconclusive.

Columns and labels:
[1] = molecular target: Glucocorticoid receptor (Homo sapiens) (UniProt P04150); experiment: qHTS assay for small molecule agonists of glucocorticoid receptor signaling (AID 588532; active = well fitted curve in the direction sought with a large enough effect in the signal ratio, with a control signal flat; the % refers to the signal ratio;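 note: 100% = dexamethasone at 0.1 µM and 0% = DMSO only wells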); conditions: HeLa MMTV-bla, beta-lactamase ratio, agonist, 18 h; stronger effect = higher value; percent of dexamethasone control, DMSO zero
Procedure, shortened: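 Quantitative HTS using CellSensor MMTV-bla HeLa cells in charcoal/dextran-treated serum; compounds tested up to 92 uM. After 18 h at 37 C, CCF4 dye reported reporter induction.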

[2] = molecular target: Glucocorticoid receptor (Homo sapiens) (UniProt P04150); experiment: qHTS assay for small molecule antagonists of glucocorticoid receptor signaling (AID 588533; active = well fitted inhibition curve with a large enough effect in the signal ratio, with a control signal flat, not every such curve was filed as active; the % refers to the signal ratio;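 note: cells stimulated with 2 nM dexamethasone as agonist; % is set by controls: 0 for no effect and ±100 for the full control effect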); conditions: HeLa MMTV-bla, GRE beta-lactamase ratio, antagonist mode, 18 h; series mostly up to 76.8 µM
Procedure, shortened: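 Antagonist-mode qHTS: compound titrations added to GRE-bla HeLa cells, then dexamethasone 2 nM final; 18 h, 37 C. CCF4 FRET fluorescence normalized to dexamethasone and DMSO; IC50 from Hill fit.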

[3] = qHTS assay for small molecule antagonists of peroxisome proliferator-activated receptor delta signaling (AID 588535; active = well fitted inhibition curve with a large enough effect in the signal ratio, with a control signal flat, not every such curve was filed as active; the % refers to the signal ratio;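 for max response: cells co-treated with a PPAR-delta agonist as stimulator during compound exposure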); conditions: HEK293T PPARd-UAS-bla, beta-lactamase FRET ratio, 18 h; 460 nm channel
Procedure, shortened: (§1)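 HEK293T PPAR-delta-UAS-bla cells, 4000/well, 2% charcoal/dextran FBS; 5 h 37 C; cpd titration; 18 h 37 C; CCF4 2 h RT; FI 460/530 nm; Hill fit → IC50, efficacy.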

[4] = molecular target: Peroxisome proliferator-activated receptor delta (Homo sapiens) (UniProt Q03181); experiment: as above; conditions: HEK293T PPARd-UAS-bla, beta-lactamase FRET ratio, 18 h; series mostly up to 76.7 µM
Procedure, shortened: as §1

[5] = molecular target: Peroxisome proliferator-activated receptor gamma (Homo sapiens) (UniProt P37231); experiment: qHTS assay for small molecule agonists of peroxisome proliferator-activated receptor gamma signaling (AID 588536; active = well fitted curve in the direction sought with a large enough effect in the signal ratio, with a control signal flat, not every such curve was filed as active; the % refers to the signal ratio;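 note: 0% = DMSO basal wells and 100% = rosiglitazone at 2 µM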); conditions: HEK293 PPARg-UAS-bla, beta-lactamase ratio, 16 h, percent of rosiglitazone response, DMSO as zero; series mostly up to 76.7 µM
Procedure, shortened: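 Test agents, titrated, stimulated HEK293 UAS-bla cells overnight (16 h, 37 C). Substrate CCF4 was then added for two hours at room temperature before fluorescence reading.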

[6] = molecular target: Vitamin D3 receptor (Homo sapiens) (UniProt P11473); experiment: qHTS assay for small molecule agonists of vitamin D receptor signaling (AID 588543; calls by dose curve;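 note: 0% = DMSO basal and 100% = reference agonist control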); conditions: HEK293T VDR-UAS-bla, beta-lactamase ratio, 16 h; series mostly up to 76.8 µM
Procedure, shortened: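 Measured: β-lactamase reporter activity (CCF4, 405 nm excitation, 460/530 nm emission) in HEK293T VDR-UAS-bla cells after 16 h compound exposure at 37 °C. Normalization against 50 nM 1α,25-dihydroxyvitamin D3 and DMSO; Hill-fit EC50.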

[7] = qHTS assay for small molecule agonists of retinoid X receptor alpha signaling (AID 588544; calls by dose curve;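 for activation: 0% = DMSO basal wells and 100% = reference agonist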); conditions: HEK293T RXRa-UAS-bla, beta-lactamase reporter, 18 h; 530 nm emission
[8] = molecular target: Retinoic acid receptor RXR-alpha (Homo sapiens) (UniProt P19793); experiment: as above; conditions: HEK293T RXRa-UAS-bla, beta-lactamase reporter, 18 h; series mostly up to 76.7 µM
[9] = molecular target: Thyroid hormone receptor beta (Homo sapiens) (UniProt P10828); experiment: qHTS assay for small molecule agonists of thyroid hormone receptor beta signaling (AID 588545; calls by dose curve;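 note: 0% = DMSO only and 100% = 10 nM T3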); conditions: TR-UAS-bla GripTite HEK 293, beta-lactamase ratio, agonist mode, 18 h; series mostly up to 76.7 µM
Procedure, shortened: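 Beta-lactamase reporter activity under TR response element control is measured in HEK 293 cells after 18 hrs compound exposure. Signal is ratiometric CCF4 fluorescence, 460/530 nm.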

[10] = qHTS assay for small molecule antagonists of retinoid X receptor alpha signaling (AID 588546; active = well fitted inhibition curve with a large enough effect in the signal ratio, with a control signal flat, not every such curve was filed as active; the % refers to the signal ratio;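 note: cells stimulated with 9-cis-retinoic acid as agonist; % is set by controls: 0 for no effect and ±100 for the full control effect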); conditions: HEK293T RXRa-UAS-bla, beta-lactamase ratio, antagonist mode; measured here: W530 green channel, cytotoxicity proxy
Procedure, shortened: (§2)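 Beta-lactamase reporter inhibition, read as CCF4 fluorescence ratio (ex 405, em 460/530 nm) after 2 h at RT. HEK293T UAS-bla cells, 2500/well, were stimulated with 9-cis-RA at 500 or 100 nM final alongside test compound for 18 h at 37 C.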

[11] = molecular target: Retinoic acid receptor RXR-alpha (Homo sapiens) (UniProt P19793); experiment: as above; conditions: HEK293T RXRa-UAS-bla, beta-lactamase ratio, antagonist mode
Procedure, shortened: as §2

[12] = qHTS assay for small molecule activators of the p53 signaling pathway (AID 651743; active = well fitted activation curve with a large enough effect in the signal ratio, not every such curve was filed as active; the % refers to the signal ratio; note: % of control where 0% means no effect); conditions: HCT-116 p53RE-bla, beta-lactamase FRET ratio, 16 h; activation: stronger effect = higher value
Procedure, shortened: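 Read-out is fluorescence intensity from the LiveBLAzer B/G FRET substrate, added for 2 hours at room temperature after HCT-116 p53RE-bla cells had been incubated with compounds for 16 hours at 37 C.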

[13] = molecular target: Peroxisome proliferator-activated receptor alpha (Homo sapiens) (UniProt Q07869); experiment: qHTS assay for small molecule agonists of the peroxisome proliferator-activated receptor alpha (PPARalpha) signaling pathway (AID 651778); conditions: PathHunter PPARalpha complementation, chemiluminescence, 6 h; max response: stronger effect = higher value; note: % of control where 0% means no effect
Procedure, shortened: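 Chemiluminescence from complemented enzyme reported PPARalpha activation in cells after 6 hr of compound treatment at 37 C. The detection reagent was incubated for 60 min at room temperature, and compounds were scored as agonists.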

[14] = qHTS assay for small molecule agonists of the antioxidant response element (ARE) signaling pathway measured by Nrf2-dependant transcriptional activity (AID 720636; active = well fitted curve in the direction sought with a large enough effect in the repeat runs; an effect the other way counts as inactive or inconclusive; note: % of control where 0% means no effect); conditions: ARE-luc HepG2, Nrf2 luciferase reporter, 16 h; series mostly up to 92.4 µM
Procedure, shortened: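 ARE-luc HepG2 cells carrying an Nrf2-responsive luciferase reporter were plated in medium with 1% dialyzed FBS, left 6 hr at 37 C to attach, then exposed to compound for 16 hr. Luciferase luminescence was read after ONE-Glo addition.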

[15] = qHTS assay for small molecule agonists of the antioxidant response element (ARE) signaling pathway measured by Nrf2-dependant transcriptional activity - cell viability counter screen (AID 720653; active = well fitted curve in the direction sought with a large enough effect in the repeat runs; an effect the other way counts as inactive or inconclusive; note: % is set by controls: 0 for no effect and ±100 for the full control effect); conditions: ARE-bla HepG2 viability, CellTiter-Glo ATP luminescence, 16 h; max response: stronger effect = lower value
Procedure, shortened: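 Cytotoxicity counter screen: intracellular ATP quantified by CellTiter-Glo luminescence in the same ARE-bla HepG2 plates, after 16 h compound exposure and a 2 h beta-lactamase substrate step.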

[16] = qHTS assay for cell viability of HEK293 cells (AID 743288); conditions: ATP luminescence (CellTiter-Glo), 18 h; max response: stronger effect = lower value; note: nearly all actives have a fitted effect of over 50% in size; note: potency is the fitted concentration of half-maximal effect; for max response: % is set by controls: 0 for no effect and ±100 for the full control effect
Procedure, shortened: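 Luminescent ATP quantitation served as the viability read-out. Cells (parental HEK293, 2,000/well) received compounds after at least 5 h at 37 C and were exposed for 18 h before a 30 min room-temperature reagent step.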

[17] = qHTS assay for small molecule activators of the human pregnane X receptor (PXR) signaling pathway (AID 720659; call rule not given here; note: 0% is about no effect); conditions: DPX-2 HepG2 CYP3A4-luciferase, 24 h; series mostly up to 92.3 µM
[18] = qHTS assay for environmental chemicals that activate the Aryl hydrocarbon Receptor (AhR) signaling pathway (AID 651777); conditions: 1A2-DRE human hepatoma cells, luciferase, 24 h; activation: stronger effect = higher value; note: % of control where 0% means no effect; nearly all actives have a fitted effect of over 15% in size
Procedure, shortened: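 Human hepatoma 1A2-DRE cells, stably carrying a dioxin response element and CYP1A2 promoter driving luciferase, were exposed to compounds for 24 hr at 37 C and 5% CO2. Luciferase signal was then read after 30 min One-Glo at room temperature.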

[19] = qHTS assay for cell viability of the p53RE-bla HCT-116 cell line (AID 743292); conditions: p53RE-bla HCT-116 viability, ATP luminescence, 16 h; series mostly up to 95 µM; note: nearly all actives have a fitted effect of over 55% in size; note: potency is the fitted concentration of half-maximal effect
Procedure, shortened: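 CellSensor p53RE-bla HCT-116 cells, 4,000/well, preincubated 5 h at 37 C, then exposed to compounds in DMSO for 16 h at 37 C. Viability read as CellTiter-Glo luminescence (intracellular ATP) after 30 min at room temperature.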

[20] = molecular target: Nuclear receptor subfamily 1 group I member 2 (Rattus norvegicus) (UniProt Q9R1A7); experiment: qHTS assay for small molecule activators of the rat pregnane X receptor (rPXR) signaling pathway (AID 651751; call rule not given here; note: 0% is about no effect); conditions: rPXR reporter cells, luciferase (One-Glo), 24 h
Nuclear receptor subfamily 1 group I member 2 (Rattus norvegicus), sequence (Q9R1A7 whole entry, looked up): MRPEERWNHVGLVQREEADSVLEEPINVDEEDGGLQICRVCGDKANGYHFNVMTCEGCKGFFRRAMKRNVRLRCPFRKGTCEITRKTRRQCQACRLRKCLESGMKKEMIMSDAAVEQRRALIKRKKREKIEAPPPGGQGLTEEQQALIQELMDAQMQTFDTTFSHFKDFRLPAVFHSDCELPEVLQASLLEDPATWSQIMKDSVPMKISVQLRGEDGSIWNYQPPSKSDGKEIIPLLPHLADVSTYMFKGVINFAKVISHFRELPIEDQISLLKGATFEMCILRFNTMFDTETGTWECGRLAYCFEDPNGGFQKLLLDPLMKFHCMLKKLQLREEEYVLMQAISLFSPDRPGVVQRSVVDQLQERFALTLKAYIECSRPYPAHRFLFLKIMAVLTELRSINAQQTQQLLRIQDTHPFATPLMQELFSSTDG

Peroxisome proliferator-activated receptor gamma (Homo sapiens), sequence (P37231 whole entry, looked up): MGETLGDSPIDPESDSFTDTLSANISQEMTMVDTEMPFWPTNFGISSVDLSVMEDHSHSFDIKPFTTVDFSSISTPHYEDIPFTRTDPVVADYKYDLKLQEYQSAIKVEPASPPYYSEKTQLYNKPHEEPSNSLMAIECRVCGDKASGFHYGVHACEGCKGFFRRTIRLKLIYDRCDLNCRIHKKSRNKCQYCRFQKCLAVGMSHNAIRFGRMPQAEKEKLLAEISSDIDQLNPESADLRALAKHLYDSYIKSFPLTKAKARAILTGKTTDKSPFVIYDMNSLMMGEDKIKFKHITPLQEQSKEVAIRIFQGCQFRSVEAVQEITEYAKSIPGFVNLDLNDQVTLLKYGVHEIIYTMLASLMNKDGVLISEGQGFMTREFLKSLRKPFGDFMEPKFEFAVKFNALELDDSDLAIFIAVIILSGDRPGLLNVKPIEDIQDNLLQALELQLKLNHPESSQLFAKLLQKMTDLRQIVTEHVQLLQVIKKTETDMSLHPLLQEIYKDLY
Glucocorticoid receptor (Homo sapiens), sequence (P04150 whole entry, looked up): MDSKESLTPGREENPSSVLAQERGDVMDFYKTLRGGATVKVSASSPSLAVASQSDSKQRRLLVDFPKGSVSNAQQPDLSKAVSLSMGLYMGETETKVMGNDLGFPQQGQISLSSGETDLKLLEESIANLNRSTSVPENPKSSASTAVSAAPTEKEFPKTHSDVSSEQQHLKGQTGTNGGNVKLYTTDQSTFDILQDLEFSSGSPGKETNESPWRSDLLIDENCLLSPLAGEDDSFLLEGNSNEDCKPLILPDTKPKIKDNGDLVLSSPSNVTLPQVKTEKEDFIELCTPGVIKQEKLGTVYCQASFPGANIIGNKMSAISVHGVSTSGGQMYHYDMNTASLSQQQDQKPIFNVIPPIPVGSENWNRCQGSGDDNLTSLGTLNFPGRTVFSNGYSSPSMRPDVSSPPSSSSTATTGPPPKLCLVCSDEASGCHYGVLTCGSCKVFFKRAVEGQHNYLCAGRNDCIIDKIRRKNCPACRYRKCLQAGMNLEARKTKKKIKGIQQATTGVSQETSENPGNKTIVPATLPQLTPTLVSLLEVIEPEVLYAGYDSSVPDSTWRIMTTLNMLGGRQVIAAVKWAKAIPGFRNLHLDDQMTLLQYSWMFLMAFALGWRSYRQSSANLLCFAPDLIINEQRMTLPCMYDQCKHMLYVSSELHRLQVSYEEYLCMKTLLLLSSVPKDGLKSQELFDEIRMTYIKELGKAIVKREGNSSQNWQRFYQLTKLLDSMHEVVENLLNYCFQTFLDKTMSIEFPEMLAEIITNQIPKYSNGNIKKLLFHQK
Retinoic acid receptor RXR-alpha (Homo sapiens), sequence (P19793 whole entry, looked up): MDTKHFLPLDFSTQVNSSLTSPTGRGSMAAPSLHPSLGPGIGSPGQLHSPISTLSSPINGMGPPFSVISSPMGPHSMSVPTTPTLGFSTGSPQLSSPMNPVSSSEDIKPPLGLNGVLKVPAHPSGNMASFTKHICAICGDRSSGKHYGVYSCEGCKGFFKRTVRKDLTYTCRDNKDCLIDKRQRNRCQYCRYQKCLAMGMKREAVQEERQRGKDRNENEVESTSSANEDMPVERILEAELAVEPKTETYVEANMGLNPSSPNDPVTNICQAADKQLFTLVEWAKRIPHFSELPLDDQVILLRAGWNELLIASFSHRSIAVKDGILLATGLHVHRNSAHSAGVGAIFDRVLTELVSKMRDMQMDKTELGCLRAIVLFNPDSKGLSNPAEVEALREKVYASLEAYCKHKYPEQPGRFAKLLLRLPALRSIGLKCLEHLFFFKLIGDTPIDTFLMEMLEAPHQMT
Thyroid hormone receptor beta (Homo sapiens), sequence (P10828 whole entry, looked up): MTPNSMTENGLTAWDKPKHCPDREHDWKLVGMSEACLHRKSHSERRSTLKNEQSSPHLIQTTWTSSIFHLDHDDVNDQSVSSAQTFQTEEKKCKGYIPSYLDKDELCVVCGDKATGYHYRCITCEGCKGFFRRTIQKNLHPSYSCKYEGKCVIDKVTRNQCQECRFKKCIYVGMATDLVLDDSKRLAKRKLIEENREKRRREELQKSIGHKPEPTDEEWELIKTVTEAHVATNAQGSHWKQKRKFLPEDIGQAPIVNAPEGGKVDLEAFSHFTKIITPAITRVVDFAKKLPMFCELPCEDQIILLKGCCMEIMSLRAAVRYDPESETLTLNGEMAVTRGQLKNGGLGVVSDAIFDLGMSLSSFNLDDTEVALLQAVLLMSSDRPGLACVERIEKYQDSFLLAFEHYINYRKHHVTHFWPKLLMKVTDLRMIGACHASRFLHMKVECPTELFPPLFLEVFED
Peroxisome proliferator-activated receptor delta (Homo sapiens), sequence (Q03181 whole entry, looked up): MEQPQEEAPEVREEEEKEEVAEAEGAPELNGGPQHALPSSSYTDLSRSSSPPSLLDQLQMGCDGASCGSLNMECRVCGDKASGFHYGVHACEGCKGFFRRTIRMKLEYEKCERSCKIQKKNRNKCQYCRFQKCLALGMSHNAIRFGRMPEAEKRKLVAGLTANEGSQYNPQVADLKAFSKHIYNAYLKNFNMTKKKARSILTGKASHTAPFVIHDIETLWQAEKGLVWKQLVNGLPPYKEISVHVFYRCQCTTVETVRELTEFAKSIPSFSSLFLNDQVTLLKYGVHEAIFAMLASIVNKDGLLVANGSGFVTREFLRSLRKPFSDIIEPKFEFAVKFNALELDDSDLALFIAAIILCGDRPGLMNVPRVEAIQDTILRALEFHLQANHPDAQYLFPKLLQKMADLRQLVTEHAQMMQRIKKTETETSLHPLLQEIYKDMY
Peroxisome proliferator-activated receptor alpha (Homo sapiens), sequence (Q07869 whole entry, looked up): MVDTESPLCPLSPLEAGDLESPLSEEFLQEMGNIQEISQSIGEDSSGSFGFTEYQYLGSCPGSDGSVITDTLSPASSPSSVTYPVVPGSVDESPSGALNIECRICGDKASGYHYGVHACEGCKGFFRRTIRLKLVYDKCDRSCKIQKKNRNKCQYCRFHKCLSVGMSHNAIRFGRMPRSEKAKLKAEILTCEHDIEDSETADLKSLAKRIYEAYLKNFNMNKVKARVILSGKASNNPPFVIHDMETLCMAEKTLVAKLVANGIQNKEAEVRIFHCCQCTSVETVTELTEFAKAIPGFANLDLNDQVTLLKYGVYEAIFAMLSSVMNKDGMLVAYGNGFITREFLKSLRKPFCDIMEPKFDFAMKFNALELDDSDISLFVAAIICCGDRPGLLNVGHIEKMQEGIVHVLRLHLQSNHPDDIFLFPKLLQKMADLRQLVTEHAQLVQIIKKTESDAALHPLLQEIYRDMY
Vitamin D3 receptor (Homo sapiens), sequence (P11473 whole entry, looked up): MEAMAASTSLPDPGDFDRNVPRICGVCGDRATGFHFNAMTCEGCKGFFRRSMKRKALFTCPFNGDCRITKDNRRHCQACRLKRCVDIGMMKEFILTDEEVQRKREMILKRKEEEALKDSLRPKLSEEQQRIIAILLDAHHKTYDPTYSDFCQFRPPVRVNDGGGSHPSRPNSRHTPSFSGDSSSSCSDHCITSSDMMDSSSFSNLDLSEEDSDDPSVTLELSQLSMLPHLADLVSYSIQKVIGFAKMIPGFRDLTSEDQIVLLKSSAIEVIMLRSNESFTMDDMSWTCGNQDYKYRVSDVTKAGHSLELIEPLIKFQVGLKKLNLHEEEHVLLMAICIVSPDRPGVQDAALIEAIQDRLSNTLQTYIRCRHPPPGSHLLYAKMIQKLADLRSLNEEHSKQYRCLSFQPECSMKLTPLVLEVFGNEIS

CC(C)(C)[C@H](O)[C@H](Cc1ccc(Cl)cc1)n1cncn1
inactive: activation [1] -0.93% | Potency [2] | Potency [4] | outcome [5] | outcome [6] | Potency [8] | Potency [9] | max response [11] -30.2% | activation [12] -1.23% and -2.31% | max response [13] -0.299% and 2.68% | Potency [14] | max response [15] -1.92% and -9.33% | max response [16] -20.8% and -24.1%
-4.23%: max response [7]
27.4%: max response [3]
9.09%: max response [10]

O=C(O)C1(C(=O)Nc2ccc(Cl)cc2Cl)CC1
inactive: outcome [6] | Potency [9] | max response [11] 9.68% | max response [13] 0.116% | max response [15] -1.63% | max response [16] -9.45% | outcome [17]
8.82%: max response [10]

CC(COCC(C)OC(=O)c1ccccc1)OC(=O)c1ccccc1 (stereo unspecified)
-1.17%: max response [10]
inactive: activation [1] 5.58% | Potency [2] | Potency [4] | outcome [5] | outcome [6] | Potency [9] | max response [11] -22% | activation [18] 1.91% | max response [13] 0.577% | Potency [14] | max response [16] -11.6% | Potency [19] | outcome [17]
-1.92%: max response [3]

CCCCCCCCCCCC(=O)OC
inactive: activation [1] -11.5% | outcome [6] | activation [18] 1.82% | max response [13] 2.34%
active: Potency [16] 25.1 µM | Potency [19] 28.2 µM

CCCCCCCCCC(=O)OC
-5.35%: max response [3]
-11.2%: max response [10]
-16.2%: max response [7]
inactive: Potency [4] | outcome [5] | Potency [8] | Potency [9] | max response [11] 2.82% | activation [18] 0.259% | max response [13] 1.96% | Potency [14] | max response [15] -16.8% | max response [16] -11.5% | Potency [19] | max response [20] -1.31% | outcome [17]

CCC(C)OC(=O)N1CCCCC1CCO (stereo unspecified)
-13%: max response [10]
-14.7%: max response [7]
49.3%: max response [3]
inactive: Potency [4] | outcome [5] | outcome [6] | Potency [8] | Potency [9] | max response [11] 3.95% | activation [12] -2.97% | activation [18] 1.16% | max response [13] -1.06% | Potency [14] | max response [15] -23.7% | max response [16] -6.27% | Potency [19] | max response [20] -1.56% | outcome [17]

CCCCC(CC)COP(=O)(O)OCC(CC)CCCC (stereo unspecified)
-17.6%: max response [3]
-7.8%: max response [10]
inactive: activation [1] -13.4% | Potency [4] | outcome [6] | Potency [9] | max response [11] -10.6% | activation [18] -0.89% | max response [13] 10.3% | Potency [14] | max response [15] -10.7% | max response [16] -5.86% | Potency [19] | max response [20] 0.935%

O=C(O)CCCCCCC(=O)O
-8.49%: max response [10]
inactive: activation [1] -13.8% | Potency [2] | outcome [5] | outcome [6] | Potency [8] | Potency [9] | max response [11] 2.98% | activation [12] -5.91% | activation [18] -0.962% | max response [13] -2.36% | Potency [14] | max response [15] -7.95% | max response [16] -8.35% | Potency [19] | max response [20] -0.548% | outcome [17]
5.03%: max response [7]
